High-throughput results from PubChem.
Only some compounds are listed: those with a hit (about 4.7% of all), similar ones and a draw of the others.
EBI2 block: blocks human EBI2 receptor beta-arrestin signaling. P32249. EBI2 beta-arrestin recruitment, luminescence, 7a,25-OHC stimulated. inhibition, % at 5 µM. actives 0.81% (n = 360,000); in the data active means inhibition above about 38%;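 further: enzyme fragment complementation signal reports receptor beta-arrestin coupling in cells; 0% = agonist plus DMSO wells and 100% = wells without agonist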
Target sequence (P32249 whole entry, looked up, the tested form may be a part): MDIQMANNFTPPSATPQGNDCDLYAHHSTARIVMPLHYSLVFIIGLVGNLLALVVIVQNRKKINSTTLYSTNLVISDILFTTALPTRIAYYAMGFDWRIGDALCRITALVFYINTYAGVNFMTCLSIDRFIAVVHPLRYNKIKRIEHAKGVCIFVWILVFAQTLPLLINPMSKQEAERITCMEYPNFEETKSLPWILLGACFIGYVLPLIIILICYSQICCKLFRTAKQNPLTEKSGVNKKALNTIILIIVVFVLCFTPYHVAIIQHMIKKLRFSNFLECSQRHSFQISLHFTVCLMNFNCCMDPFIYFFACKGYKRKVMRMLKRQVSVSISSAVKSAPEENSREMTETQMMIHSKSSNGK
tim10-1 inh: tim10-1 yeast growth inhibition; actives 2.2% (n = 330,000); inhibition, % at 20 µM; S. cerevisiae tim10-1 ts strain growth, BacTiter-Glo, 24 h; AID 463190;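 active means inhibition of at least 40%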;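 further: mutant grown at 25 °C; 0% = DMSO wells with yeast and 100% = wells holding no yeast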
TIM10 inh: growth inhibitors of TIM10 yeast strain; S. cerevisiae TIM10 strain growth, BacTiter-Glo luminescence, 24 h; inhibition, % at 10 µM; actives 1.4% (n = 330,000);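 active means inhibition of 40% or more at the single tested concentration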;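 further: wild-type TIM10 isogenic control strain grown at permissive 25 °C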
tim23-1 inh: tim23-1 yeast growth inhibition; S. cerevisiae tim23-1 growth, BacTiter-Glo luminescence, 24 h; actives 1.3% (n = 330,000); inhibition, % at 20 µM;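 active means growth inhibition of the mutant yeast at or above 50%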;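 further: temperature-sensitive mutant grown at 25 °C; plate controls were DMSO-treated mutant yeast for no effect and medium wells lacking yeast for full effect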
PfHsp90 set2: reduces growth (ATP signal) of yeast expressing P. falciparum Hsp90; S. cerevisiae expressing PfHsp90, BacTiter-Glo ATP, 48 h; yeast lacking PDR1 and PDR3 efflux regulators; inhibition, % at 9.4 µM; actives 0.32% (n = 310,000); AID 504621;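 active means every replicate shows inhibition above about 80%, whatever the replicate mean, limit read from the data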;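 further: 0% = DMSO neutral controls and 100% = 20 µM radicicol positive controls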
SKKanGAS inh: blocks kanamycin growth of S. pyogenes SKKanGAS strain; inhibition, % at 7.5 µM; AID 1662; BacTiter-Glo, 6 h; actives 1.3% (n = 300,000);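 active means mean replicate score, as percent of positive control median, at least 50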;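 further: strain carries kanamycin resistance gene driven by streptokinase promoter and grows in 40 µg/ml kanamycin; loss of luminescence reflects streptokinase promoter inhibition or plain growth inhibition; 0% = median of DMSO wells and 100% = positive control at its reference dose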
EBI2 conf: confirmation of human EBI2 receptor antagonists; shares compounds with EBI2 block; EBI2 beta-arrestin luminescence, 7a,25-OHC antagonism; inhibition, % at 5 µM; actives 29% (n = 2,400); AID 651997;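 active means inhibition of at least 50%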
EBI2 ag: activates EBI2, counter-screen for EBI2 antagonists. shares compounds with EBI2 block. EBI2-expressing cells, agonist mode, luminescence, 60 min; 0% vehicle, 100% 7α,25-dihydroxycholesterol control. activation, % at 5 µM. 2,400 tested, under 10 active;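 active means activation of at least 50%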
bGal cs: inhibits E. coli beta-galactosidase, counter-screen for EBI2 antagonists; shares compounds with EBI2 block; purified beta-galactosidase, luminescent Galacton Star, 15 min; inhibition, % at 5 µM; actives 1% (n = 2,400); AID 652176;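 active means replicate-average signal at least 3 plate SD below neutral wells, shown as high inhibition, flagging enzyme-inhibiting false positives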;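 further: 0% = DMSO wells with enzyme and 100% = wells lacking enzyme; higher means stronger loss of beta-gal luminescence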
Numbers without * were called inactive; ? = inconclusive; . = no result given.

SMILES	EBI2 block	tim10-1 inh	TIM10 inh	tim23-1 inh	PfHsp90 set2	SKKanGAS inh	EBI2 conf	EBI2 ag	bGal cs
CSc1ncnc2c1ncn2CCCN(C)CCc1ccccn1	-2	.	.	.	.	.	.	.	.
CC(C)Cc1ccc(C(=O)NCCOc2ccccc2)o1	10	-30	-3	17	-71	25	.	.	.
Cc1nnc(SCC(=O)N2CCN(S(=O)(=O)c3ccc(Cl)cc3)CC2)[nH]c1=O	-4	13	-7	2	6	4	.	.	.
OC(COc1ccc(Cl)cc1)CSc1ccccn1 (stereo not drawn)	52*	-9	-16	17	-4	-3	32	1	3
Cc1cccc(CNc2ncnc3ccc(-c4ccccc4Cl)cc23)c1	-8	12	0	22	-7	.	.	.	.
CCn1ccc(C(=O)Nc2c(C)nn(Cc3c(F)c(F)c(F)c(F)c3F)c2C)n1	-34	-2	-16	8	19	-5	.	.	.
O=C(NCCO)c1cccc2c1-c1ccccc1C2=O	-2	1	3	-2	-7	-10	.	.	.
COc1ccccc1C(=O)Nc1onc(C)c1C#N	-5	-2	-17	2	-11	-25	.	.	.
CCOc1cc(/C=N/NC(=O)c2c(-c3ccccc3)noc2C)ccc1O	11	22	12	6	-34	-13	.	.	.
CCOc1cc(/C=N/NC(=O)CN2CCOCC2)ccc1OCc1ccccc1	2	18	-1	15	-6	2	.	.	.
CCOC(=O)c1ccc(-n2cnc(-c3ccc([N+](=O)[O-])cc3)c2)cc1	50*	.	.	.	.	.	20	0	7
O=Cc1ccc(-c2cccc(C(=O)O)c2)o1	-7	13	1	9	8	-4	.	.	.
O=C(COC(=O)c1ccc(O)cc1)Nc1ccccc1[N+](=O)[O-]	14	-25	-11	17	-2	-2	.	.	.
CCN(CC)CCCNC(=S)N(CCO)Cc1cc2cc3c(cc2[nH]c1=O)OCCO3	-1	-1	-4	-3	14	2	.	.	.
Cc1ccc(OCCCC(=O)N2CCN(S(=O)(=O)c3cccc(F)c3)CC2)cc1	53*	22	8	6	13	-23	13	-1	-14
c1ccc(CNc2nc(NCC3CC3)nc3cc(-c4ccccc4)sc23)cc1	63*	.	.	.	.	.	48	-1	-8
CCCN1CCN(C(=O)c2ccc3[nH]c(C)c(C)c3c2)CC1	73*	.	.	.	.	.	46	-1	-11
CCCCc1ccc(NC(=O)CSc2nc(=O)n(CCN(CC)CC)c3c2CCCC3)cc1	51*	2	1	9	17	-4	20	1	3
CCc1ccc(OCC(O)CN2CCC(CN3C(=O)c4cccc5cccc(c45)C3=O)CC2)cc1 (stereo not drawn)	60*	25	19	-1	18	-2	24	0	2
COc1ccc(-c2nc3cc(C)c(Br)c(C)n3c2Cc2ccccc2C(F)(F)F)cc1OC	41*	.	.	.	.	.	39	0	-15
Cc1ccc(C(=O)N2CCN(c3ncccn3)CC2)cc1S(=O)(=O)N1CCCCC1	9	17	6	22	55	-4	.	.	.
Cc1ccccc1CSCCNC(=O)CSCc1ccc([N+](=O)[O-])cc1	1	38	22	38	-61	3	.	.	.
COc1ccc(/C=N/NC(N)=S)cc1OC(=O)c1cccc2ccccc12	56*	32	20	17	.	12	5	2	3
O=C(CN1CCN(C(=O)C2CCN(C(=O)/C=C/c3ccccc3)CC2)CC1)Nc1ccccc1Cl	88*	-3	9	-3	-1	.	56*	1	6
O=C(NCC1CCCO1)c1cccc(S(=O)(=O)N(Cc2ccccc2)c2ccccc2)c1 (stereo not drawn)	-1	19	2	10	.	-8	.	.	.
SMILES	EBI2 block	tim10-1 inh	TIM10 inh	tim23-1 inh	PfHsp90 set2	SKKanGAS inh	EBI2 conf	EBI2 ag	bGal cs
COC(=O)/C=C1\C(=O)N(c2nc3ccccc3s2)C(=S)N1c1ccc(F)cc1	89*	28	5	1	.	?	90*	1	1
CC(C)C(NS(=O)(=O)c1ccccc1)C(=O)OCC(=O)NNC(=O)c1ccccc1 (stereo not drawn)	53*	-24	-3	-21	-6	.	42	0	2
Cc1ccc(NC(=O)c2ccc3c(c2)C(=O)N(CC2CCCO2)C3=O)cc1C (stereo not drawn)	74*	-31	7	1	-4	-7	52*	2	-4
CN(c1ccccc1)S(=O)(=O)c1cccc(NC(=O)c2ccc(Cl)c([N+](=O)[O-])c2)c1	46*	-7	-23	5	5	.	65*	1	5
Nc1c(C(=O)OCC2CCCO2)c2nc3ccccc3nc2n1C1CCCC1 (stereo not drawn)	34	28	20	42	1	6	.	.	.
O=C(Nc1nc(-c2cccs2)cs1)c1ccc(S(=O)(=O)N2CCCCC2)cc1	42*	14	11	23	-18	23	14	1	8
COc1ccc(N2CCN(C(=O)c3cc4cc(Cl)ccc4[nH]3)CC2)cc1	75*	24	6	16	-10	5	59*	2	6
C[C@@H](C(=O)Nc1ccc2ccccc2c1)[C@@H]1C[C@@]1(C)[C@@H](NC(=O)c1cnccn1)c1ccccc1	75*	-6	0	-3	12	.	42	-2	-13
Cc1cccc(OCC(=O)N2CCN(C(=O)COc3ccc(Cl)cc3)CC2)c1	84*	16	13	2	5	-1	50*	-1	-15
COCCn1c(N)c(N(Cc2ccccc2)C(=O)c2oc3ccccc3c2C)c(=O)[nH]c1=O	-2	17	-2	14	10	7	.	.	.
COc1ccc(NS(=O)(=O)c2cccc(NC(=O)C34CCC(CC3)C4)c2)cc1	-7	6	1	-8	-5	0	.	.	.
CCCCCCCCN1C(=O)[C@H](CC(=O)NCCc2ccccc2OC)C[C@@]2(C(=O)OC)CC(C)(C)CC=C12	23	.	.	.	.	.	.	.	.
CCOC(=O)CN(C(=O)Cn1nnc(-c2ccc(OC)cc2)n1)C(C(=O)NC1CCCC1)c1ccc(F)cc1 (stereo not drawn)	75*	19	18	1	6	0	44	1	5
CC(=O)c1c(N2CCN(C)CC2)nc(=S)n(Cc2ccccc2)c1C	-3	8	-6	7	12	-2	.	.	.
